Screening results deposited in PubChem by several laboratories.
A selection: hits, their analogues and other compounds. The true share with any hit is near 6.9%.
GRIN3A LBD mod = modulators (binders) of human NR3A ligand-binding domain; NR3A LBD differential scanning fluorimetry, Tm shift; 0% = protein alone, 100% = glycine-bound protein; Tm shift relative to glycine control, % at 25 µM; 2.5% of 340,000 active;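 active = melting temperature shift of at least 10% of the positive control shift, at one fixed dose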
MPTP block = permeability transition pore inhibition | isolated mouse mitochondria, Ca2+ swelling absorbance, 30 min | inhibition, % at 10 µM | 1.4% of 360,000 active;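 active = inhibition of 50% or more, scaled per plate between neutral and stimulator controls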
Mdm2 MdmX PPI = disrupts the human Mdm2-MdmX interaction. O15151+Q00987. SaOS-2 split-luciferase Mdm2/MdmX complementation, luminescence. inhibition, % at 8 µM. 3% of 330,000 active. AID 485346;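 active = inhibition of at least 50% at 8 µM in the primary screen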
Target sequence (O15151 whole entry, looked up): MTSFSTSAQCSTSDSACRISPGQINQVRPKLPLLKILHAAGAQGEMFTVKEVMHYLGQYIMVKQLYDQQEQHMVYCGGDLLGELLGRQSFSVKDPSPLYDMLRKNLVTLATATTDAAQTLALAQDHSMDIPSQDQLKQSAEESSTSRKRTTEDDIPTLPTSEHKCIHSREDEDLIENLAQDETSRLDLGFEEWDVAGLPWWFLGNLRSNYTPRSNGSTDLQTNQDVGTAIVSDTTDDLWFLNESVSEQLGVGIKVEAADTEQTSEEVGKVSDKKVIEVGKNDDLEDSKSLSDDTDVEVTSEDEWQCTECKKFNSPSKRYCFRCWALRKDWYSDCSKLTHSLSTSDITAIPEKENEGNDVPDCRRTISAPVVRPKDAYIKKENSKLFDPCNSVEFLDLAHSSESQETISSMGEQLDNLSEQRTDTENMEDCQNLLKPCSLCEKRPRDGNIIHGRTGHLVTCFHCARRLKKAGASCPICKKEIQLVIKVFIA
Target sequence (Q00987 whole entry, looked up): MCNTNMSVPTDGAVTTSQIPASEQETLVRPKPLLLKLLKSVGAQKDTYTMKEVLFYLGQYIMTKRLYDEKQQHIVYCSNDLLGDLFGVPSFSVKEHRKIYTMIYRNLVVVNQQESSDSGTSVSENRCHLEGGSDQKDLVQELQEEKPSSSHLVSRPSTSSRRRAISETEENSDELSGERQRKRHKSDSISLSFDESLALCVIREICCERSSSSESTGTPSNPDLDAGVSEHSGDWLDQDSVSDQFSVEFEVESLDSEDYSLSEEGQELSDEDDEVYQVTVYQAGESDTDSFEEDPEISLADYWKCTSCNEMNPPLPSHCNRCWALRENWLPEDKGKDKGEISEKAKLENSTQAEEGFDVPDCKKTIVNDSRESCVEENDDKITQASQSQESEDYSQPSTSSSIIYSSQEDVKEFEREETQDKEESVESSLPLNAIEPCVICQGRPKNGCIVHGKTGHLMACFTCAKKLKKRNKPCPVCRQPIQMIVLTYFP
SKKanGAS inh = SKKanGAS growth inhibition; AID 1662; S. pyogenes SKKanGAS, kanamycin growth, BacTiter-Glo, 6 h; 1.3% of 300,000 active; inhibition, % at 7.5 µM;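 active = mean replicate score, as percent of positive control median, at least 50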;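 note: strain carries kanamycin resistance gene driven by streptokinase promoter and grows in 40 µg/ml kanamycin; loss of luminescence reflects streptokinase promoter inhibition or plain growth inhibition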
Beta apoptosis = blocks beta cell apoptosis. INS-1E cytokine-induced death, ATP luminescence, 48 h; percent of positive-control rescue, neutral wells zero. protection from apoptosis, % (test concentration not listed). 0.8% of 300,000 active;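 active = Every replicate reaches about 75%, or at least half do and their mean reaches it too, limit read from the data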;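 note: higher means more ATP so stronger rescue from cytokine killing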
CSC inhib = blocks cancer stem cells | cancer stem cell-like cells viability, luminescence | inhibition, % at 7.5 µM | 1.1% of 300,000 active | AID 2717; in the data active = inhibition above about 75%; tested in HMLE shEcad cells
Mdm2 MdmX conf = confirmation of human Mdm2/MdmX interaction inhibitors; AID 489028; shares compounds with Mdm2 MdmX PPI; 55% of 10,000 active; inhibition, % at 8 µM; Mdm2-MdmX binding, luminescent assay; in the data active = inhibition above about 40%
FLuc counter = full-length luciferase inhibition in Mdm2/MdmX counter-screen. shares compounds with Mdm2 MdmX PPI. SaOS-2 full-length luciferase counterscreen, luminescence. inhibition, % at 8 µM. 77% of 6,200 active;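 active = mean inhibition at 8 µM reaching about 37%, which flags the compound as non-specific, limit read from the data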;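 note: p53-null SaOS-2 cells with luciferase driven by a doxycycline-inducible promoter; compound on cells about two nights before reading with doxycycline added after day one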
Numbers stand for hits; – = inactive; ? = inconclusive; · = not tested or not shown.

SMILES	GRIN3A LBD mod	MPTP block	Mdm2 MdmX PPI	SKKanGAS inh	Beta apoptosis	CSC inhib	Mdm2 MdmX conf	FLuc counter
NCC(c1ccc(Cl)cc1Cl)c1c[nH]c2ccccc12 (centres undefined)	–	–	65	–	–	95	–	·
O=C(Nc1ccc(CN2CCS(=O)(=O)CC2)cc1)c1ccc(C(F)(F)F)cc1	–	–	50.6	–	–	–	–	·
COc1ccc(NC(=S)NC23CC4CC(CC(C4)C2)C3)cc1OC	–	–	–	–	–	–	·	·
O=C(COc1ccc2c(c1)OCO2)Nc1ccc2c(c1)oc1ccccc12	–	–	50	–	–	–	–	·
O=C(NC(=S)/C(=C1\CCCCCN1)[N+](=O)[O-])c1ccccc1	–	–	85	·	–	–	79	142
O=C(COC(=O)/C=C/c1ccco1)Nc1cc(S(=O)(=O)N2CCOCC2)ccc1Cl	–	–	–	·	–	–	·	·
COc1ccc2nc(/C(C#N)=C\c3ccc(Oc4ccc([N+](=O)[O-])cn4)cc3)[nH]c2c1	–	–	–	–	?	–	·	·
Cc1cccc(NCc2ccc(O)c3ncccc23)c1C	–	–	74.4	–	–	–	72.7	41.7
O=C(OCn1ncc(Br)c(Br)c1=O)c1ccc(F)cc1	–	–	98.6	–	99.5	–	100.1	–
Cc1nc(Nc2nc3c(c(=O)[nH]2)CCC3)nc2ccccc12	–	–	64.7	–	–	–	87.5	–
CCS(=O)(=O)N1Cc2ccccc2CC1C(=O)Nc1nc2ccccc2s1 (centres undefined)	–	–	59	–	–	–	70	162
Nc1nc(-c2ccc(Cl)cc2)nc(-c2ccc(Cl)cc2)n1	–	–	57.1	–	–	–	40.4	61.3
C[C@@H]1CN([C@@H](C)CO)C(=O)Cc2cc(NC(=O)Nc3ccc(F)cc3)ccc2O[C@@H]1CN(C)Cc1ccc(Cl)c(Cl)c1	18	–	100	·	–	·	63	56
O=C(Nc1ccc(Cl)c(Cl)c1)N1CCCCCC1	–	–	–	–	–	–	·	·
O=C(NC(=S)Nc1cc(C(F)(F)F)ccc1N1CCOCC1)c1sc2ccccc2c1Cl	–	–	50	–	–	–	–	·
Cc1ccc(NC(=O)c2cc3c(s2)CCCC3)cc1S(=O)(=O)Nc1ccccc1Cl	18	–	–	–	–	–	·	·
COc1cc(/C=C2/C(=N)N3C=CSC3=NC2=O)ccc1OCCCOc1c(C)cccc1C	–	–	–	–	–	–	·	·
COc1cc(NC(=O)c2cccc(C)c2)ccc1NC(=O)c1cc2ccccc2o1	33	–	67	–	–	–	–	81
O=C(N/N=C/c1coc2ccc(Cl)cc2c1=O)c1ccncc1	–	–	59.5	–	–	–	44.5	63.3
Cc1cc(C)cc(NC(=O)C(Sc2ncnc3ccccc23)c2ccccc2)c1 (centres undefined)	–	–	–	–	–	–	·	·
CCC(CO)NCc1cc(OC)c(OCC(=O)NCCc2ccccc2)cc1Br (centres undefined)	–	–	–	–	–	–	·	·
CCN(CC)c1ccc2c(C)cc(=O)oc2c1	–	–	–	·	–	–	·	·
C#CCOCCOCCOCCNc1nc(N2CCN(C(=O)[C@H]([C@@H](C)CC)n3cc(CCC(=O)O)nn3)CC2)nc(N2CCN(C(=O)[C@H](CCCCN)n3cc(CC(C)O)nn3)CC2)n1 (some centres undefined)	–	–	·	·	·	·	·	·
CCN(CC)C(=O)CNC(=O)c1nn(-c2ccc(OC)c(Cl)c2)c(=O)c2ccccc12	–	–	–	–	–	–	·	·
CSCC(C)N1CCC(CCC(=O)NC2CC2)CC1 (centres undefined)	–	–	–	–	–	–	·	·
SMILES	GRIN3A LBD mod	MPTP block	Mdm2 MdmX PPI	SKKanGAS inh	Beta apoptosis	CSC inhib	Mdm2 MdmX conf	FLuc counter
CCCCNc1c(CCc2ccccc2)nc2nc(C)cc(C)n12	·	–	·	·	·	·	·	·
O=C(Nc1cccnc1)c1ccc(COc2ccccc2Br)o1	–	–	–	–	–	–	·	·
COc1ccccc1-c1cc(C(=O)N/N=C/c2ccc(C)s2)c2ccccc2n1	–	–	71	–	–	–	–	·
c1ccc2c(c1)OCC(c1csc3ncnc(N4CCCCC4)c13)O2 (centres undefined)	–	–	65	–	–	–	–	·
CCC(C)(C)NC(=O)CN(C(=O)C(=O)Nc1ccc2c(c1)OCCO2)C1CC1	–	–	–	–	–	–	·	·
CCc1cccc(CC)c1NC(=S)NCCc1c(C)[nH]c2ccc(C)cc12	–	–	71	–	–	–	51	54
Cc1ccccc1C(=O)Nc1nnc(SCC(=O)NCc2ccco2)s1	–	–	–	–	–	–	·	·
O=C(O)c1ccc(OCCCCCCOC2CCCCO2)cc1 (centres undefined)	–	–	–	–	–	–	·	·
CC[C@@]1(C(=O)OC)N[C@H](CN(C)C(=O)Nc2ccc(Cl)cc2)[C@@H]2C(=O)N(Cc3ccccc3)C(=O)[C@@H]21	–	–	64	·	–	·	57	51
Fc1cccc2sc(Nc3nc4cc5c(cc4s3)OCCO5)nc12	–	–	–	–	–	–	·	·
COc1ccc(-c2nc(-c3ccc(NC(=O)c4ccc(Br)o4)cc3)no2)cc1OC	25.6	–	77.7	–	·	78.8	–	·
CC(=O)NC(NC(=S)Nc1ccc(C)cc1C)C(Cl)(Cl)Cl (centres undefined)	–	–	–	–	–	–	·	·
Cc1ccccc1OCC(O)CNC1CCC(NCC(O)COc2ccccc2C)CC1 (centres undefined)	–	–	100.3	–	112.7	108.8	100.2	51.8
CCOc1cccc2sc(N(CCCN(C)C)C(=O)c3ccc(S(=O)(=O)N4CCc5ccccc5C4)cc3)nc12	–	–	82.4	–	–	–	–	·
CCn1c(=O)cc(SCC(=O)NCc2ccco2)c2ccccc21	–	–	·	–	–	·	·	·
O=C(Nc1cccc(-c2nc3cccnc3s2)c1)c1ccco1	–	–	–	–	–	–	·	·
CCC1CCCCN1S(=O)(=O)c1ccc(C(=O)Nc2nnc(-c3ccccc3Cl)o2)cc1 (centres undefined)	–	–	63	110	–	·	–	·
CCC1CCCCN1CCCNC(=O)C1CCCN(c2ncnc3c2nc2n3CCCCC2)C1 (centres undefined)	–	–	–	–	–	·	·	·
O=C(CN1C(=O)NC2(CCCCCC2)C1=O)Nc1ccc(OC(F)(F)F)cc1	·	–	·	·	·	·	·	·
COc1cccc2sc(Nc3nnc(-c4ccc(F)cc4)o3)nc12	–	–	63.5	88.3	–	107.2	40.6	67.0
O=C(N[C@H](Cc1cc(=O)[nH]c2ccccc12)C(=O)O)c1ccc(Cl)cc1	–	–	–	–	–	–	·	·
O=C(c1cc2ccccc2o1)c1cccs1	–	–	–	–	–	–	·	·
COC(=O)c1[nH]c2ccc(Br)cc2c1NC(=O)C(C)N1CCN(C2CCCCC2)CC1 (centres undefined)	–	–	95.8	–	–	–	–	–
CCN1CCN(C(=O)CSc2cc(=O)n(CC)c3ccccc23)CC1	–	–	52.5	–	–	–	40.7	76.2
